This note sets out measurements from PubChem BioAssay (NCI).

Compounds without any hit were thinned out: in the full panel of roughly 83,000, 20% have a hit.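 Negative percent growth values reflect cell death: -40 means 40% of the cells present at the start died, and -100 means all died.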 A number with no mark means an inactive call. The source made the active and inactive calls. How the source made its calls: active means growth percent below 10; inactive means the rest.

Test systems include EKVX NSCLC; SN12C renal; UO-31 renal; TK-10 renal; ACHN renal; CAKI-1 renal; A498 renal; CCRF-CEM leukemia; MOLT-4 leukemia; SR leukemia.
Experiment in all cases: NCI-60 one-dose screen, 48 h (100 = growth as untreated, 0 = no growth, -100 = all killed)
Common to all, as to details: 10 µM

Regarding `CCN(CC)CCOc1nc2cc(OC)c(OC)cc2c2c1-c1ccc(OC)cc1C2=O`, the growth with EKVX NSCLC was 98.6%; in the assay with SN12C renal, 80.7%; in the assay with UO-31 renal it was 47.7%; in the assay on TK-10 renal, 105%; in the assay with ACHN renal, 56%; in the assay with CAKI-1 renal it was 35.7%. The growth in the assay on A498 renal was 96.6%; with CCRF-CEM leukemia it was 22.4%; in the assay with MOLT-4 leukemia it was 9.28% (active); with SR leukemia it was -29.6% (active).
As for `NC1(C(=O)O)CSSC1`, the growth was 78.9% with EKVX NSCLC; 39.5% with SN12C renal; 57.6% in the assay on UO-31 renal; 64.3% in the assay on TK-10 renal; 49.4% with ACHN renal; 101% in the assay on CAKI-1 renal. The growth is 56.2% with A498 renal, 78.5% with CCRF-CEM leukemia, 87.3% with MOLT-4 leukemia and 89.5% with SR leukemia.
`CCN(CC)CCC(CNc1c(C)cnc2cc(Cl)ccc12)c1ccc(Cl)c(Cl)c1` (configuration not stated): the growth was 73.5% with EKVX NSCLC; 59.1% in the assay on SN12C renal; 44.5% with UO-31 renal; 94.4% in the assay with TK-10 renal; 54.8% in the assay with ACHN renal; 62.1% in the assay with CAKI-1 renal. Moreover, the growth with A498 renal was 24.6%; in the assay with CCRF-CEM leukemia it was 30.3%; in the assay with MOLT-4 leukemia it was 25.2%; with SR leukemia, -19.1% (active).
`Oc1[nH]c2ccc(Cl)cc2c1/C=c1/ccc2c(c1)N=C(c1cc(F)cc(F)c1)N=2`: the growth in the assay on EKVX NSCLC is 88.8%; in the assay on SN12C renal it was 86.3%; in the assay with UO-31 renal it was 75.2%; with TK-10 renal, 100%; with ACHN renal it was 67.3%; with CAKI-1 renal it was 58.6%. For the same compound, the growth in the assay on A498 renal was 72.5%; with CCRF-CEM leukemia it was 16.6%; in the assay on MOLT-4 leukemia it was 12.8%; in the assay on SR leukemia it was 13.9%.
`CCOC(=O)CNC(=O)CCCCSc1ncnc2nc[nH]c12`: the growth is 108% with EKVX NSCLC; 99% with SN12C renal; 96.5% in the assay with UO-31 renal; 158% with TK-10 renal; 104% in the assay on ACHN renal; 96.1% with CAKI-1 renal. Moreover, the growth with A498 renal is 124%; with CCRF-CEM leukemia, 113%; with MOLT-4 leukemia, 101%; in the assay on SR leukemia, 90.6%.
As for `CCN(CC)CCCC(C)Nc1nc(-c2ccc(OC)cc2)nc2cc(Cl)ccc12` (configuration not stated), the growth was 70.2% in the assay on EKVX NSCLC; 58% in the assay on SN12C renal; 45% with UO-31 renal; 88.8% with TK-10 renal; 37% with ACHN renal; 78.8% in the assay on CAKI-1 renal. For the same compound, the growth with A498 renal was 37.4%; in the assay with CCRF-CEM leukemia, 57.9%; in the assay on MOLT-4 leukemia, 37.7%; with SR leukemia it was 51.8%.
For `COc1ccc2c(c1)sc1nc(-c3ccccc3)c(-c3ccsc3)n12`, the growth in the assay on EKVX NSCLC was 40.8%; in the assay on SN12C renal, 50.2%; with UO-31 renal, 37.8%; in the assay with TK-10 renal it was 46.1%; with ACHN renal, 54.2%; in the assay on CAKI-1 renal it was 27.9%. Also, the growth in the assay on A498 renal was -7.5% (active); in the assay on CCRF-CEM leukemia, 23.2%; in the assay with SR leukemia, 6.49% (active).
With `CC/C(=N\N=C(/CC)c1ccc(Br)cc1)c1ccc(Br)cc1`, the growth in the assay with EKVX NSCLC was 90.6%; in the assay on SN12C renal it was 96%; in the assay on UO-31 renal, 92.6%; with TK-10 renal it was 111%; in the assay on ACHN renal, 94.4%; in the assay with CAKI-1 renal, 99.3%. Further, the growth is 103% in the assay with A498 renal, 105% in the assay with CCRF-CEM leukemia, 105% with MOLT-4 leukemia and 96.9% in the assay on SR leukemia.
Consider `COc1cc2c(cc1OC)N(CCO)C1=C(C(=O)OC1)C2c1ccc(Cl)c(Cl)c1` (configuration not stated), for which the growth is 87% in the assay with EKVX NSCLC; 108% in the assay with SN12C renal; 82.3% with UO-31 renal; 98.7% with TK-10 renal; 107% with ACHN renal; 107% in the assay on CAKI-1 renal. Further, the growth in the assay on A498 renal was 89.3%; in the assay with CCRF-CEM leukemia, 92.6%; in the assay with SR leukemia, 86%.
Take `C/C(=N\Nc1nc2ccccc2s1)c1ccncn1`: the growth was 22.7% in the assay on EKVX NSCLC; 46.7% in the assay with SN12C renal; 19.8% in the assay on UO-31 renal; 50.6% with TK-10 renal; 12.6% in the assay with ACHN renal; 29.9% in the assay on CAKI-1 renal. For the same compound, the results for the growth in the assay on A498 renal, in the assay on CCRF-CEM leukemia and in the assay on SR leukemia were 63.3%, 5.95% (active) and 17.8%, respectively.
Regarding `O=[N+]([O-])c1cccc(N=Cc2ccc3c(c2)OCO3)c1`, the growth in the assay on EKVX NSCLC was 104%; in the assay on SN12C renal, 101%; with UO-31 renal it was 76.7%; in the assay on TK-10 renal it was 106%; in the assay on ACHN renal, 122%; with CAKI-1 renal, 98.3%. The growth in the assay on A498 renal was 118%; in the assay on CCRF-CEM leukemia, 97%; in the assay on MOLT-4 leukemia it was 89.7%; with SR leukemia, 102%.
On to `COc1cc(CNc2ccccc2C(=O)N2CCN(C(=O)c3cc(-c4cc(OC)c(OC)c(OC)c4)n4nc(-c5ccccc5)cc4n3)CC2)cc(OC)c1OC`, for which the growth was 63.6% in the assay on EKVX NSCLC; 79.4% in the assay on SN12C renal; 19.1% in the assay with UO-31 renal; 52.1% in the assay with TK-10 renal; 51.8% in the assay with ACHN renal; 18.9% with CAKI-1 renal. Also, the growth is -5.33% (active) in the assay with A498 renal, 58.8% in the assay on CCRF-CEM leukemia, 68% with MOLT-4 leukemia and 8.84% (active) with SR leukemia.
Regarding `COc1ccc2c(c1)C(=O)c1c-2c(OCCN(C)C)nc2ccccc12`, the growth in the assay on EKVX NSCLC is 44.7%; in the assay with SN12C renal, 34.7%; in the assay on UO-31 renal, -4.51% (active); in the assay on TK-10 renal it was 43.3%; with ACHN renal, 9.68% (active); with CAKI-1 renal it was 14.6%. Besides, the growth in the assay on A498 renal is 65.8%; in the assay on CCRF-CEM leukemia, 20.9%; in the assay with MOLT-4 leukemia it was 4.41% (active); in the assay with SR leukemia, 1.16% (active).
`c1ccc([C@H]2CN3CCSC3=N2)cc1`: the growth in the assay on EKVX NSCLC was 98.3%; in the assay on SN12C renal, 109%; in the assay on UO-31 renal, 88.2%; in the assay on TK-10 renal it was 112%; in the assay with ACHN renal, 107%; in the assay with CAKI-1 renal, 93.6%. Further, the growth was 85% in the assay on A498 renal, 99.1% with CCRF-CEM leukemia, 98.5% in the assay with MOLT-4 leukemia and 103% with SR leukemia.
